D1 ag = Allosteric Agonists of the Human D1 Dopamine Receptor: qHTS; activation, % at 2 µM; D(1A) dopamine receptor (Homo sapiens), P21728; AID 504660, 2011; 1% of 360,000 active; HEK293 T-REx D1 cells, calcium flux, agonist mode; further: 0% is about no effect
Target sequence (P21728 whole entry, looked up): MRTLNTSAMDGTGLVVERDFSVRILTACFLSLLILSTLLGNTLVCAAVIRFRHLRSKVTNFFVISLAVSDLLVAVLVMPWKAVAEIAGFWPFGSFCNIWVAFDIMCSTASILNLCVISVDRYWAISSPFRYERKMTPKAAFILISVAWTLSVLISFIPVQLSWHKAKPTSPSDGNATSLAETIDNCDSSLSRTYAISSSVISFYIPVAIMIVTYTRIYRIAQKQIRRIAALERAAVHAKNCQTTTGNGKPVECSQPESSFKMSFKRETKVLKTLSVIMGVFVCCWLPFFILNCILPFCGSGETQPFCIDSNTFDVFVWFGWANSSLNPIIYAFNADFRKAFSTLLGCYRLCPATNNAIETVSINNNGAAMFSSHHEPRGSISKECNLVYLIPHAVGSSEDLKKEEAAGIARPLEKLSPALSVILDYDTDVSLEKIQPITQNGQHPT
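Inducible HEK293 T-REx D1 cells, force-coupled to calcium signalling, were plated at 4000 cells/well with tetracycline and held overnight at 30 C. After no-wash calcium dye loading, compound-evoked calcium rise over 180 s flagged agonists.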
D1 PAM = Potentiators of Human D1 Dopamine Receptor: qHTS; D(1A) dopamine receptor (Homo sapiens), P21728; AID 504651, 2011; 0.036% of 360,000 active; HEK293 TREx D1 cells, calcium flux, dopamine EC20 potentiation; potentiation, % at 10 µM; in the data active means potentiation above about 30%; further: 0% is about no effect
TRHR PAM = qHTS for Small Molecule Agonists and Allosteric Enhancers of Human TRH Receptor: Primary Screen for Enhancers | Thyrotropin-releasing hormone receptor (Homo sapiens), P34981 | TRHR cells, fluo-8 calcium fluorescence, EC20 TRH enhancement | enhancement, % at 2 µM | 0.66% of 360,000 active | AID 493056, 2011; in the data active means enhancement above about 30%; further: 0% is about no effect
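TRHR-expressing cells loaded with fluo-8 calcium dye were read kinetically (ex 480/em 530) during compound addition, then stimulated with an EC20 of TRH (10 nM final). Enhancement of the Gq-mediated intracellular calcium response was scored.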
TRHR ag = qHTS for Small Molecule Agonists and Allosteric Enhancers of Human TRH Receptor: Primary Screen for Agonists; Thyrotropin-releasing hormone receptor (Homo sapiens), P34981; TRHR cells, calcium flux fluo-8, FDSS agonist mode; activation, % at 2 µM; 0.18% of 360,000 active; AID 493084, 2011; further: 0% is about no effect
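Steps: seed TRHR cells overnight; add fluo-8 no-wash Ca dye, RT 30 min–1.5 h; record 10 s baseline; pin-transfer compounds; monitor fluorescence 1 cycle/s for the agonist window. Calcium increases flag candidate agonists.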
D1 antagonist = Antagonist of Human D 1 Dopamine Receptor: qHTS; HEK293 TREx D1 cells, calcium flux, dopamine EC80; hits give low values; activity change, negative = inhibition, % at 10 µM; 3.2% of 360,000 active; AID 504652, 2011; in the data active means activity change below about -30%; further: on the % scale 0 is the no-effect control and ±100 the full control effect
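HEK293 T-REx cells expressing inducible, force-coupled D1 receptor; no-wash Ca dye, 30–90 min RT. Cmpd → 180 s read at 1 Hz → EC80 DA → 180 s read.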
* = called active by the depositor; · = no result shown; ! = not active in a repeat. A selection: hits, their analogues and other compounds. The true share with any hit is near 4.6%. Unless noted, no stated cut-off is given here; in the data, active means activation above about 30%; inactive means the rest.

SMILES	D1 ag	D1 PAM	TRHR PAM	TRHR ag	D1 antagonist
CCc1nnc2c(Nc3ccc(N(CC)CC)cc3C)nc3ccccc3n12	7.6	4.7	0.7	1.4	0.9
CCc1ccc(CNC(=O)c2cccc(-n3cnc4cccnc43)c2C)cc1	0.9	-2.1	-4.2	-0.5	-12.6
Cc1ccc(NC(=O)CSCC(=O)Nc2ccc(N3CCOCC3)c(Cl)c2)cc1	5.4	-4.2	6.3	-1.0	-33.6*
CCC(=O)NC(=S)Nc1ccc(NC(=O)c2ccccc2[N+](=O)[O-])cc1	-0.2	-11.3	-2.0	0.2	-8.8
Cc1ccc(-c2nc3sc(CCNC(=O)c4ccc(F)c(F)c4)c(C)n3n2)cc1	-1.4	-2.4	-1.1	-0.2	·
COc1ccc(OC)c(S(=O)(=O)N2Cc3ccccc3CC2C(=O)Nc2ccc(C(C)=O)cc2)c1 (configuration not stated)	5.6	-2.2	-7.3	1.2	-1.0
COc1ccc(C(=O)CN2CCN(S(=O)(=O)c3ccc(F)cc3)CC2)cc1	3.4	-4.5	-2.3	0.0	-30.2*
COc1ccc(-n2c(=O)c3c4c(sc3n(CC(=O)N3CCCCC3C)c2=O)CCC4)c(OC)c1 (configuration not stated)	-0.1	-0.4	-0.7	-0.7	-71.3*
COc1ccc(NC(=O)CC2SC(=NCC3CCCO3)NC2=O)cc1 (configuration not stated)	3.1	-10.8	-6.4	0.0	-46.9*
COc1ccc(C(=O)N2CC(=O)Nc3ccc(F)cc3C2c2ccc(F)cc2)c(OC)c1 (configuration not stated)	11.3	0.5	-0.6	2.4	6.4
COc1ccccc1N1N=C(C(=O)c2ccccc2)C2C(=O)N(c3ccc(Br)cc3)C(=O)C21 (configuration not stated)	46.1*	0.4	-2.8	12.3	-8.8
O=C(NCCN1CCN(Cc2ccccc2)CC1)Nc1cc(Cl)cc(Cl)c1	30.3*	-0.3	4.2	1.5	2.4
Cn1cnc(S(=O)(=O)N2CCC(C(=O)NCc3ccc(F)cc3)CC2)c1	-0.6	0.6	0.6	1.1	8.2
Cc1c(CC(=O)NCCc2ccccc2F)c(=O)oc2cc(O)c(Cl)cc12	-0.1	-1.0	-1.6	-0.5	11.6
Cc1cc2c(n1-c1ccc(C(=O)NCCc3ccc(Cl)cc3)cc1)CCC(C)C2 (configuration not stated)	1.5	-1.9	31.0*	0.2	8.9
CCOC(=O)CC(NC(=O)Cn1nnc(-c2ccccc2C)n1)c1ccc(OC)cc1 (configuration not stated)	31.4*!	-8.7	-0.9	1.3	-19.0
Cc1ccc(-n2ncc3c(N4CCC(C(N)=O)CC4)ncnc32)c(C)c1	0.1	-5.9	15.3	-0.4	-13.4
O=C(Nc1ccc2c(c1)CCCN2C(=O)c1cccs1)c1ccccc1	2.3	-5.4	-4.8	-0.8	-27.9
O=C(CSc1nc2ccccc2c(=O)n1-c1ccc(F)c(Cl)c1)Nc1cccc(S(=O)(=O)N2CCOCC2)c1	4.8	-3.2	-3.7	1.7	-11.2
COc1ccc(Br)c2c1-c1nc(NC(=O)c3ccccc3F)sc1C2	1.3	1.9	6.3	0.6	22.5
O=C(CN1C(=O)c2cccc3cccc1c23)N1CCN(Cc2ccc3c(c2)OCO3)CC1	-1.1	14.7	14.2	-1.1	-9.2
O=C1c2[nH]nc(-c3ccccc3O)c2C(c2ccccc2F)N1Cc1ccncc1 (configuration not stated)	0.1	-0.9	1.8	-0.6	-7.5
CCc1ccc(-n2nnc(-c3nc(-c4ccc(C)cc4)no3)c2N)cc1	0.5	-4.3	1.8	-0.5	-2.6
CC(=O)CN1C(=O)NC2(CCCc3ccccc32)C1=O (configuration not stated)	0.9	7.2	0.0	0.2	10.9
Cc1c2ccccc2nc2c(F)c(NC(C)C)c(F)c(F)c12	63.8*	-0.9	6.1	39.6*	3.3
C=CCSc1ncc(CO)n1Cc1ccccc1	-1.0	2.3	5.0	-0.7	-50.2*
c1ccc(-n2ncc3c(NCCN4CCOCC4)ncnc32)cc1	1.4	7.4	32.8*	0.2	-1.2
COc1ccc2cnn(Cc3ccccc3)c(=O)c2c1OC	2.9	-0.2	13.6	-0.7	-11.0

Assay outcomes as filed in PubChem.
